Screening data from PubChem BioAssay.
In the library only some 11% were active in any assay of this set; here they are far more common.
Tau fibril FP = tau fibrillization inhibition (FP) | Potency, µM (highest dose often 57.7 µM), for the others: top-dose activity, negative = inhibition, usual class: inhibitors | P10636 | K18 P301L tau heparin fibrillization, Alexa594 FP, 6 h | actives 0.39% (n = 280,000); further: potency means the concentration at half of the fitted maximal effect; nearly all actives have a fitted effect of over 55% in size
Target sequence (P10636 561-689 P618L limits assumed): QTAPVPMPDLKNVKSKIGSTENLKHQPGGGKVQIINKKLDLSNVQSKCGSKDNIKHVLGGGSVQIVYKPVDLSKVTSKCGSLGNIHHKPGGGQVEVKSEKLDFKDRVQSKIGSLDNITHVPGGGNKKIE
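Compound effects on tau fibrillization are measured by Alexa 594 fluorescence polarization (ex 555, em 632 nm). K18 P301L tau is used at 15 uM with 0.24 uM labeled tracer, and 20 uM heparin induces aggregation over 6 hr at 37 C.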
Coupling enz = coupling enzyme interference in Giardia aldolase counter-screen. coupling enzyme system counterscreen, AmpLite Red fluorescence. activity change, negative = inhibition, % at 58.2 µM, hits read low. actives 0.67% (n = 290,000). AID 2472; in the data active means activity change below about -30%
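Counterscreen lacking aldolase: glyceraldehyde-3-phosphate coupling-enzyme reagent preincubated 10 min at RT with compound (at 57.5 uM final), then substrate/coupling system with AmpLite Red added; fluorescence read at 525/598 nm after 20 min RT.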
Tau fluor cs = counter-screen for tau fibril formation inhibitors; actives 0.93% (n = 280,000); tau K18 P301L Alexa594 fluorescence, heparin fibrillization; AID 1463; Potency, µM (highest dose often 57.7 µM), for the others: top-dose activity change, negative = decrease; further: potency means the concentration at half of the fitted maximal effect; nearly all actives have a fitted effect of over 55% in size
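Human tau K18 P301L (15 uM unlabeled, 0.24 uM Alexa 594-labeled) in 100 mM sodium acetate pH 7 with 20 uM heparin, 6 hr at 37 C. ThT 30 uM added, 1 hr ambient; Alexa 594 FP and total fluorescence read at 555/632 nm.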
Tau fibril ThT = tau fibrillization inhibition (ThT binding); P10636; recombinant tau K18 P301L (four-repeat tau fragment), heparin-induced fibrillization, ThT fluorescence; Potency, µM (doses to about 57.4 µM), without a hit: at the highest dose activity, negative = inhibition, actives largely listed as inhibitors; actives 2.1% (n = 270,000); further: potency means the concentration at half of the fitted maximal effect; nearly all actives have a fitted effect of over 55% in size
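Aggregation was driven by heparin (20 uM final) acting on recombinant tau […] bearing P301L in 100 mM sodium acetate pH 7; fibrils were detected with Thioflavin T.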
G9a block = inhibitors of human histone lysine methyltransferase G9a; Q96KQ7; G9a H3K9 monomethylation, AlphaScreen, 2 h; Potency, µM (highest dose often 102 µM), for inactives: top-dose activity, negative = inhibition, actives largely listed as inhibitors; actives 8.8% (n = 350,000); AID 504332; further: potency means the concentration at half of the fitted maximal effect; nearly all actives have a fitted effect of over 75% in size
Target sequence (Q96KQ7 913-1193 limits assumed): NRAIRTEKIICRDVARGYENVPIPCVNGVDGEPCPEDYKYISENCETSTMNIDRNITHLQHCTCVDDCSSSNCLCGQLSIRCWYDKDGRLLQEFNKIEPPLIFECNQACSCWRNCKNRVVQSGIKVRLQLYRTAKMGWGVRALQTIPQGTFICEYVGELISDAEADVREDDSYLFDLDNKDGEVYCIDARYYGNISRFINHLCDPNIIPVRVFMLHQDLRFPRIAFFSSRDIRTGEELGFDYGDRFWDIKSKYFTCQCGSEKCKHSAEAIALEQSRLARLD
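Compounds were preincubated with 20 nM G9a for 15 min, after which biotinylated H3K9 peptide (500 nM) and SAM (20 uM) started a 2 h room-temperature reaction. Monomethylated product was quantified by antibody-based AlphaScreen chemiluminescence.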
Sfp PPTase inh = blocks B. subtilis Sfp PPTase activity; Potency, µM, for inactives: largest response in the series, negative = inhibition, actives largely listed as inhibitors; AID 1490; Q9F4F7; Biochemical Sfp PPTase activity, qHTS; actives 3.5% (n = 310,000);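 further: the enzyme is Sfp with the accession as filed and its product quenches rhodamine fluorescence; potency means the concentration at half of the fitted maximal effect; 0% = enzyme reaction without inhibitor and -100% = no enzyme wells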
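Fluorescence-quenching assay with 15 nM Sfp, 5 uM rhodamine-CoA and 12.5 uM BHQ-2-labelled ybbR peptide in pH 7.6 Hepes/MgCl2 buffer. Enzyme was pre-incubated with compound for 15 min at room temperature. Rate was taken from the 30-min fluorescence change (525/598 nm).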
Numbers without * were called inactive; ? = inconclusive; / = no result given; ! = not confirmed by another sample; [ ] = dose if it differs, or a comment. Unless noted, the call rests on the fitted dose curve; in most records, active means well fitted curve in the direction sought with a large enough effect; inconclusive means small, poorly fitted or top-dose-only effect, or another doubt; inactive means no such curve, though single readings can be large; an effect the other way counts as inactive or inconclusive. Unless noted, on the % scale 0 is the no-effect control and ±100 the full control effect.

SMILES	Tau fibril FP	Coupling enz	Tau fluor cs	Tau fibril ThT	G9a block	Sfp PPTase inh
O=C1C(=O)N(Cc2cccnc2)C(c2ccccn2)/C1=C(/O)c1ccc(F)cc1 (centres undefined)	-5%	-9	-13%	-12%	?	89µM*
CC(=O)Nc1scc(-c2ccccc2)[n+]1-c1ccc(C)cc1	9%	6	-3%	-10%	50µM*	-24%
O=C(O)c1cn(-c2ccc(F)cc2)c2cc(N3CCNCC3)c(F)cc2c1=O	2%	1	-6%	-3%	?	11%
CCOC(=O)Cc1csc(NC(=O)Cc2ccc(Br)cc2)n1	9%	1	-11%	-1%	56µM*	1%
CCN(CC)C(=O)c1sc(NC(=O)c2cccc([N+](=O)[O-])c2)c(C#N)c1C	5%	0	-16%	-11%	?	11%
CCOC(=O)c1nnsc1N	4%	-1	9%	11%	5%	26%
Oc1ccc(-c2csc(Nc3cccc4ccccc34)n2)cc1O	/	-7	/	/	13µM*	50µM*
Cc1nnc(SCC(=O)Nc2ccc(N3CCOCC3)cc2)n1Cc1ccccc1	/	/	/	/	21%[2.33 µM]	/
COc1ccc(-n2cc(-c3ccc4c(c3)OCO4)n(CC(=O)Nc3cccc(C)c3C)c2=O)c(OC)c1	9%	/	-24%	?	5µM*	/
O=C(COC(=O)CN1C(=O)COc2ccccc21)NCc1ccc(F)cc1	/	/	/	/	-6%[0.501 µM]	/
Brc1ccc(CN2CCN(Cc3c[nH]c4ccccc34)CC2)cc1	/	0	/	/	50µM*	56µM*
COc1ccc2nc(-c3ccccc3)[nH]c2c1	6%	-32*	-7%	-3%	60%[59 µM]	-6%
COc1ccccc1CN1CC2(CCN(C(=O)c3ccncc3)CC2)C1	/	3	/	/	-10%[12.7 µM]	-6%
COc1ccc2nc(NC(=O)Cc3ccc(OC)c(S(=O)(=O)N4CCOCC4)c3)sc2c1	-2%	1	?	-17%	79µM*	16%
Cc1ccc(N2C(=O)C(Cl)=C(N3CCOCC3)C2=O)c(C)c1	/	0	/	/	/	-15%
Cc1cc(C)cc(NC(=O)CN2C(=O)CCc3cc(S(=O)(=O)N4CCCCC4)ccc32)c1	2%	/	?	-15%	1%[59 µM]	/
COc1cccc(CNC(=O)COc2cc(=O)n(C)c3ccccc23)c1	-5%	/	-7%	-5%	-5%[59 µM]	/
Cc1ccccc1N=C1NC(=O)/C(=C/c2cccn2C)S1	-3%	-1	-29%	?	45µM*	3%
O=S(=O)(NCCc1csc2nc(-c3ccc(F)cc3)nn12)c1ccc2c(c1)OCCO2	-14%	/	-16%	1%	?	/
O=C(NC(Cc1c[nH]c2ccccc12)C(=O)O)c1cccs1 (centres undefined)	-4%	8	-3%	-3%	11%	9%
CCc1ccc(C(=O)c2cn(CC(=O)Nc3ccc4c(c3)OCO4)c3ccc(CC)cc3c2=O)cc1	6%	/	-28%	-5%	?	/
COC(=O)[C@@]1(Cc2ccc(OC)cc2)[C@H]2c3cc(C(=O)N4CCCC4)n(Cc4ccc(OC)c(OC)c4)c3C[C@H]2CN1C(=O)c1ccccc1	-3%	-3	-17%	?	45µM*	-7%
COc1cccc(CN2CC(C(=O)NCCCCc3ccccn3)CCC2=O)c1 (centres undefined)	/	/	/	/	20%	11%
COc1ccc(-c2nn3c(-c4ccccc4)nnc3s2)cc1	0%	1	2%	?	?	?
CCc1nn(CC(=O)NC(C)CC)c(=O)c2cc3c(OC)cccc3n12 (centres undefined)	-4%	/	-8%	-7%	43%[59 µM]	/
SMILES	Tau fibril FP	Coupling enz	Tau fluor cs	Tau fibril ThT	G9a block	Sfp PPTase inh
CC(=O)c1nc(N2C(=O)CC(Cc3cc(C)cc(C)c3)C2=O)sc1C (centres undefined)	-1%	-2	-12%	-10%	45µM*	25%
Cc1cc(N2Cc3ccccc3C2)ccc1C=O	/	0	/	/	50µM*	16%
CN(C(=O)CSc1nnc(-c2ccc(F)cc2)c2ccccc12)C1CCS(=O)(=O)C1 (centres undefined)	-6%	2	-10%	?	22µM*	-14%
CN(C(=O)CSc1nc2ccc(NC(=O)COc3ccccc3Cl)cc2s1)c1ccccc1	-16%	/	-23%	0%	-21%[59 µM]	/
CCOC(=O)c1c(C)[nH]c(C)c1S(=O)(=O)N1CCCC(C(=O)N2CCN(c3cccc(Cl)c3)CC2)C1 (centres undefined)	9%	/	?	?	?	/
CCN=C1S/C(=C/c2ccc(-c3ccc(Cl)cc3C(=O)O)o2)C(=O)N1CC	/	14	/	/	45µM*	-29%
O=C(NC1CCCC1)O[C@@H]1C(=O)c2cc(Br)ccc2O[C@H]1c1ccc2c(c1)OCO2	-7%	1	-18%	-10%	/	-13%
COc1ccc(CN(C)CC(O)COc2ccc(-c3ccccc3)cc2)cc1OC (centres undefined)	/	0	/	/	40µM*	-13%
Cc1nc(SC(C)C(=O)Nc2ccccc2Cl)cc(-c2ccccc2)n1 (centres undefined)	-10%	/	-24%	?	38%[59 µM]	/
NNC(=S)Nc1ccc(S(=O)(=O)N2CCCCC2)cc1	14%	-2	16µM*[quencher]	-10%	-127%[59 µM]	-7%
C/C(N)=C(/C#N)C(=O)COC(=O)CNC(=O)c1ccc(Cl)cc1Cl	-3%	1	9%	14%	12%	8%
COc1cc2c(C#N)c(N3CCOCC3)nc(N)c2c(N)n1	-14%	-52*	-16%	?	-36%[12.7 µM]	-16%
CCCC(=O)Nc1cc(C(=O)O)ccc1Sc1ccc(C)cc1	-12%	16	-11%	-8%	45µM*	-10%
Cc1ccc(-c2cc(C(=O)O)c3ccccc3n2)c(C)c1	4%	5	2%	1%	?	13%
O=C(COC(=O)C1CC(=O)N(Cc2ccco2)C1)c1ccc(OC(=O)c2ccccc2)cc1 (centres undefined)	-10%	-1	-9%	?	10µM*	32µM*
O=C(CCc1ccccc1O)N/N=C/c1ccc(Sc2cccc3cccnc23)o1	?	-11	14µM*[quencher]	-10%	10%[12.7 µM]	-13%
Cc1cc[n+](-c2nc3ccccc3nc2C(=C=[N-])C#N)cc1	-6%	-41*	-4%	-10%	50µM*	-29%
CCCC1C2CN(C(C)=O)CC=C2C(C#N)=C(N)C1(C#N)C#N (centres undefined)	-12%	-6	-7%	-9%	14µM*	-6%
O=C(OOC(=O)c1ccccc1)c1ccccc1	6%	2	1%	5%	28%[59 µM]	0%
CC(NC(=O)CSc1nnc(CC(=O)Nc2ccc(Cl)c(Cl)c2)n1C)c1ccccc1 (centres undefined)	-19%	4	-22%	-14%	13µM*	-6%
CCC(C)(C)C1CCC(=NNS(=O)(=O)c2ccc(C)c([N+](=O)[O-])c2)CC1 (centres undefined)	1%	-1	-11%	?	13µM*	3%
O=C(Nc1cc(C(F)(F)F)ccc1Cl)c1cnn(-c2ccccc2)c1-n1cccc1	?	/	-15%	-7%	-2%[59 µM]	/
Cc1nc2ccccc2c(=O)n1/N=C/c1ccc(N(C)C)cc1	-11%	3	-5%	-16%	26%[59 µM]	12%
O=c1[nH]nc(CNc2ccc(O)cc2)c2ccccc12	?	-49*	?	32µM*	11µM*	?
CN(C)c1nc(C=C(C#N)C#N)c(Cl)n1-c1ccc(F)cc1	?	0	-29%	14µM*	?	8%
